Measured values: PubChem BioAssay (NCI)
Compounds without any hit were thinned out: in the full panel of roughly 79,000, 15% have a hit. Activity calls are given as the source filed them. No stated cut-off is given here; in the data, active means growth inhibition above about 70%; inactive means the rest.

Experiments:
[1] = NCI Yeast Anticancer Drug Screen. Data for the mec2-1 strain (AID 157); details: S. cerevisiae mec2-1 strain, hits give high values
Outline: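 mec2-1 yeast strain, carrying an alteration in DNA damage repair or cell cycle control, was exposed to compounds; growth inhibition was measured relative to vehicle-treated controls.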

[2] = NCI Yeast Anticancer Drug Screen. Data for the rad14 strain (AID 159);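 further: 0% = growth of vehicle-treated control cultures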; details: S. cerevisiae rad14 strain growth inhibition, hits give high values
Outline: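 Here, inhibition of yeast growth was measured after compound exposure, using a strain with a genetic defect in DNA damage repair and vehicle-treated cultures as the reference.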

[3] = NCI Yeast Anticancer Drug Screen. Data for the sgs1 mgt1 strain (AID 161);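 further: 0% = growth of cultures given vehicle only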; details: S. cerevisiae sgs1 mgt1 strain, hits give high values
Outline: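 Growth of a repair-deficient yeast mutant was monitored after compound treatment and expressed as inhibition relative to vehicle-treated cultures.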

[4] = NCI Yeast Anticancer Drug Screen. Data for the CLN2oe strain (AID 163);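 further: 0% = growth of vehicle-only control cultures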; details: S. cerevisiae CLN2oe strain, hits give high values
Outline: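 Yeast cells carrying a defined cell-cycle control alteration were exposed to test compounds. Growth inhibition was scored against vehicle-treated control cultures.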

[5] = NCI Yeast Anticancer Drug Screen. Data for the cln2 rad14 strain (AID 165);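 further: 0% = growth equal to vehicle treated cultures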; details: S. cerevisiae cln2 rad14 strain, hits give high values
Outline: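 Yeast carrying cln2 and rad14 alterations (cell cycle control and DNA damage repair) were exposed to compounds. Growth inhibition was measured against vehicle-treated controls.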

[6] = NCI Yeast Anticancer Drug Screen. Data for the bub3 strain (AID 167); details: S. cerevisiae bub3 mutant strain, hits give high values
Outline: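 Whole-cell yeast assay. The mutant strain was incubated with compounds, and growth inhibition was determined by comparison with vehicle-treated cells.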

[7] = NCI Yeast Anticancer Drug Screen. Data for the wt2 strain (AID 169);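 further: 0% = growth of vehicle-treated yeast cultures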; details: S. cerevisiae wt2 strain growth inhibition, hits give high values
Outline: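 Yeast cells were exposed to test compounds, and growth inhibition was measured relative to vehicle-treated controls.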

[8] = NCI Yeast Anticancer Drug Screen. Data for the mlh1 strain (AID 171);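 further: 0% = growth of vehicle-treated control cultures of the same strain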; details: S. cerevisiae mlh1 strain growth inhibition, hits give high values
Outline: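 Yeast carrying a defined genetic alteration in DNA damage repair or cell cycle control were exposed to test compounds. Growth inhibition was measured relative to vehicle-treated controls.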

[9] = NCI Yeast Anticancer Drug Screen. Data for the sgs1 strain (AID 173);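 further: 0% = growth of vehicle-only control cultures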; details: S. cerevisiae sgs1 mutant, hits give high values
Outline: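 Yeast mutant strains carrying defined defects in DNA damage repair or cell cycle control were exposed to test compounds. Growth inhibition was scored against vehicle-treated controls.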

[10] = NCI Yeast Anticancer Drug Screen. Data for the mlh1 rad18 strain (AID 175); details: S. cerevisiae mlh1 rad18 strain growth inhibition, hits give high values
Outline: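 Growth inhibition of the yeast strain was measured after compound exposure and expressed relative to vehicle-treated controls. The strain carries defined defects in DNA damage repair.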

[11] = NCI Yeast Anticancer Drug Screen. Data for the rad18 strain (AID 177); details: S. cerevisiae rad18 mutant growth inhibition, hits give high values
Outline: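 Yeast carrying a defined DNA damage repair alteration were exposed to compounds. Growth inhibition was expressed relative to vehicle-treated controls.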

[12] = NCI Yeast Anticancer Drug Screen. Data for the rad52 strain (AID 147);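 further: 0% = growth of vehicle-treated control cultures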; details: S. cerevisiae rad52 mutant growth inhibition, hits give high values
Outline: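 Yeast strain carrying a DNA damage repair alteration was exposed to test compounds. Growth inhibition was measured relative to vehicle-treated controls.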

[13] = NCI Yeast Anticancer Drug Screen. Data for the wt1 strain (AID 149);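 further: 0% = growth of vehicle-treated wt1 cultures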; details: S. cerevisiae wt1 strain (SPY 50644) growth inhibition, hits give high values
Outline: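 Measured: growth of wt1 yeast under compound versus vehicle treatment, reported as inhibition.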

[14] = NCI Yeast Anticancer Drug Screen. Data for the rad50EPP+ strain (AID 151);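 further: 0% = growth of vehicle-treated control cultures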; details: S. cerevisiae rad50 mutant strain, hits give high values
Outline: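 Yeast strain carrying rad50 alteration (rad50EPP+) exposed to compounds; growth inhibition measured relative to vehicle-treated controls.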

[15] = NCI Yeast Anticancer Drug Screen. Data for the mgt1 strain (AID 153); details: S. cerevisiae mgt1 mutant growth inhibition, hits give high values
Outline: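 Yeast mgt1 strain (DNA repair/cell-cycle alteration panel) exposed to compounds; growth inhibition measured relative to vehicle-treated controls.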

[16] = NCI Yeast Anticancer Drug Screen. Data for the rad50 strain (AID 155);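 further: 0% = growth of vehicle-only cultures of the same strain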; details: S. cerevisiae rad50 strain growth inhibition, hits give high values
Outline: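 Growth of the mutant yeast was measured after compound exposure and referenced to vehicle-treated cultures.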

[17] = at 5.0 µM (retest, dose inferred, filed as 0.5)
[18] = at 50.0 µM (retest, dose inferred, filed as 5.0)

Measured: growth inhibition

COc1cc(C(=O)/C=C/c2ccccc2O)ccc1O
active: [1]; [17] 80% | [1]; at 11.0 µM 99% | [1]; at 33.0 µM 98% | [1]; [18] 99% | [1]; at 50.0 µM 94.4% | [1]; at 100.0 µM 98% | [2]; at 11.0 µM 99% | [2]; at 33.0 µM 98% | [2]; at 100.0 µM 98% | [3]; [18] 98% | [3]; at 50.0 µM 94.4% | [4]; at 11.0 µM 99% | [4]; at 33.0 µM 99% | [4]; at 100.0 µM 98% | [5]; [18] 98% | [5]; at 50.0 µM 92.8% | [6]; [17] 76% | [6]; at 11.0 µM 99% | [6]; at 33.0 µM 99% | [6]; [18] 97% | [6]; at 50.0 µM 94.2% | [6]; at 100.0 µM 98% | [7]; at 11.0 µM 99% | [7]; at 33.0 µM 99% | [7]; at 100.0 µM 98% | [8]; at 11.0 µM 99% | [8]; at 33.0 µM 99% | [8]; at 100.0 µM 98% | [9]; at 11.0 µM 99% | [9]; at 33.0 µM 99% | [9]; at 100.0 µM 99% | [10]; [17] 79% | [10]; [18] 98% | [10]; at 50.0 µM 91.8% | [11]; at 11.0 µM 98% | [11]; at 33.0 µM 98% | [11]; at 100.0 µM 98%
inactive: [2]; at 1.2 µM -6% | [2]; at 3.7 µM 62% | [3]; [17] -4% | [4]; at 1.2 µM 19% | [4]; at 3.7 µM 42% | [5]; [17] 42% | [6]; at 1.2 µM -20% | [6]; at 3.7 µM 53% | [7]; at 1.2 µM -24% | [7]; at 3.7 µM 50% | [8]; at 1.2 µM 1% | [8]; at 3.7 µM 62% | [9]; at 1.2 µM 8% | [9]; at 3.7 µM 26% | [11]; at 1.2 µM 1% | [11]; at 3.7 µM 47%

CN(C)c1ccc(C(C#N)=C(C#N)C#N)cc1
active: [16]; [18] 70% | [16]; at 50.0 µM 88.2% | [1]; [18] 82% | [1]; at 50.0 µM 89.3% | [3]; at 50.0 µM 73.2% | [6]; [18] 77% | [6]; at 50.0 µM 83.4% | [10]; [18] 76% | [10]; at 50.0 µM 89.6%
inactive: [12]; at 1.2 µM -2% | [12]; at 3.7 µM -1% | [12]; at 11.0 µM 2% | [12]; at 33.0 µM 5% | [12]; at 100.0 µM 49% | [13]; at 1.2 µM -6% | [13]; at 3.7 µM -5% | [13]; at 11.0 µM -6% | [13]; at 33.0 µM -4% | [13]; at 100.0 µM 12% | [14]; at 1.2 µM 1% | [14]; at 3.7 µM 3% | [14]; at 11.0 µM 7% | [14]; at 33.0 µM 15% | [14]; at 100.0 µM 50% | [15]; at 1.2 µM -3% | [15]; at 3.7 µM -2% | [15]; at 11.0 µM -1% | [15]; at 33.0 µM -4% | [15]; at 100.0 µM 10% | [16]; at 1.2 µM -2% | [16]; at 3.7 µM -8% | [16]; [17] -127% | [16]; at 11.0 µM 6% | [16]; at 33.0 µM 11% | [16]; at 100.0 µM 62% | [1]; at 1.2 µM 2% | [1]; at 3.7 µM 2% | [1]; [17] -35% | [1]; at 11.0 µM 9% | [1]; at 33.0 µM 3% | [1]; at 100.0 µM 18% | [2]; at 1.2 µM 3% | [2]; at 3.7 µM 8% | [2]; at 11.0 µM 10% | [2]; at 33.0 µM 11% | [2]; at 100.0 µM 33% | [3]; [17] -47% | [3]; [18] 60% | [4]; at 1.2 µM 2% | [4]; at 3.7 µM 7% | [4]; at 11.0 µM 8% | [4]; at 33.0 µM 8% | [4]; at 100.0 µM 16% | [5]; [17] -45% | [5]; [18] 6% | [5]; at 50.0 µM 59.5% | [6]; at 1.2 µM -10% | [6]; at 3.7 µM -5% | [6]; [17] -54% | [6]; at 11.0 µM -5% | [6]; at 33.0 µM -7% | [6]; at 100.0 µM 31% | [7]; at 1.2 µM -2% | [7]; at 3.7 µM 0% | [7]; at 11.0 µM -1% | [7]; at 33.0 µM 0% | [7]; at 100.0 µM 7% | [8]; at 1.2 µM 6% | [8]; at 3.7 µM -6% | [8]; at 11.0 µM -3% | [8]; at 33.0 µM -6% | [8]; at 100.0 µM 17% | [9]; at 1.2 µM -1% | [9]; at 3.7 µM -3% | [9]; at 11.0 µM -3% | [9]; at 33.0 µM -2% | [9]; at 100.0 µM 44% | [10]; [17] -108% | [11]; at 1.2 µM 0% | [11]; at 3.7 µM 1% | [11]; at 11.0 µM 5% | [11]; at 33.0 µM 6% | [11]; at 100.0 µM 39%

COc1cc2c3c(cccc3c1)C(=O)N(CCN(C)C)C2=O
active: [12]; at 100.0 µM 87% | [14]; at 100.0 µM 78% | [16]; [18] 77% | [16]; at 50.0 µM 71.6% | [16]; at 100.0 µM 88%
inactive: [12]; at 1.2 µM -43% | [12]; at 3.7 µM -14% | [12]; at 11.0 µM 20% | [12]; at 33.0 µM 55% | [13]; at 1.2 µM -6% | [13]; at 3.7 µM -11% | [13]; at 11.0 µM -10% | [13]; at 33.0 µM -1% | [13]; at 100.0 µM 2% | [14]; at 1.2 µM -23% | [14]; at 3.7 µM 1% | [14]; at 11.0 µM 8% | [14]; at 33.0 µM 34% | [15]; at 1.2 µM -24% | [15]; at 3.7 µM -22% | [15]; at 11.0 µM -32% | [15]; at 33.0 µM -23% | [15]; at 100.0 µM -7% | [16]; at 1.2 µM 10% | [16]; at 3.7 µM 0% | [16]; [17] 23% | [16]; at 11.0 µM 29% | [16]; at 33.0 µM 61% | [1]; at 1.2 µM -17% | [1]; at 3.7 µM -11% | [1]; [17] 8% | [1]; at 11.0 µM -23% | [1]; at 33.0 µM -19% | [1]; [18] 11% | [1]; at 50.0 µM -5.45% | [1]; at 100.0 µM 9% | [2]; at 1.2 µM -33% | [2]; at 3.7 µM -18% | [2]; at 11.0 µM -24% | [2]; at 33.0 µM -3% | [2]; at 100.0 µM -14% | [3]; [17] 13% | [3]; [18] 23% | [3]; at 50.0 µM -13.1% | [4]; at 1.2 µM -5% | [4]; at 3.7 µM 13% | [4]; at 11.0 µM 25% | [4]; at 33.0 µM 34% | [4]; at 100.0 µM 21% | [5]; [17] 0% | [5]; [18] 3% | [5]; at 50.0 µM -5.5% | [6]; at 1.2 µM -13% | [6]; at 3.7 µM -12% | [6]; [17] 21% | [6]; at 11.0 µM -9% | [6]; at 33.0 µM -10% | [6]; [18] 21% | [6]; at 50.0 µM -34% | [6]; at 100.0 µM -4% | [7]; at 1.2 µM -2% | [7]; at 3.7 µM 1% | [7]; at 11.0 µM -23% | [7]; at 33.0 µM -12% | [7]; at 100.0 µM 5% | [8]; at 1.2 µM -39% | [8]; at 3.7 µM 3% | [8]; at 11.0 µM -19% | [8]; at 33.0 µM -9% | [8]; at 100.0 µM 0% | [9]; at 1.2 µM -21% | [9]; at 3.7 µM -14% | [9]; at 11.0 µM -22% | [9]; at 33.0 µM -15% | [9]; at 100.0 µM -11% | [10]; [17] 42% | [10]; [18] 55% | [10]; at 50.0 µM -50.4% | [11]; at 1.2 µM -34% | [11]; at 3.7 µM -18% | [11]; at 11.0 µM -23% | [11]; at 33.0 µM -15% | [11]; at 100.0 µM -27%
